Nrf2 inh – Nrf2 qHTS screen for inhibitors | A549 ARE-Fluc reporter, luciferase luminescence, 18-24 h | Potency, µM (titrated, usually from 46 µM), for inactives: top-dose activity change, negative = inhibition, actives largely listed as inhibitors | actives 2.1% (n = 360,000); also: % is scaled to controls: 0 for no effect and ±100 for the full control effect; nearly all actives have a fitted effect of over 60% in size
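Nrf2 activity is the BugLite luminescence, read 15 min after reagent at room temperature, following CellTiter-Fluor cytotoxicity readout (30 min, 37C). Compound titrations were applied for 18-24 h to 5000 A549 ARE_Fluc cells/well in 5% FBS OPTI-MEM.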
A549 tox – Nrf2 qHTS screen for inhibitors: counterscreen for cytotoxicity. actives 0.16% (n = 390,000). Potency, µM (doses to about 46 µM), inactives show at the highest dose activity change, negative = cytotoxicity, usual class: inhibitors. A549 ARE-Fluc cells, CellTiter-Fluor viability, 18-24 h. AID 504648, 2011; also: % is scaled to controls: 0 for no effect and ±100 for the full control effect
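A549 ARE-Fluc cells in 5% FBS OPTI-MEM, 5000 cells/well, rested 2 h then exposed to compounds in concentration-response for 18-24 h at 37 °C. Viability by CellTiter-Fluor fluorescence (Ex 405/Em 525) after 30 min; luciferase luminescence (BugLite, 15 min, RT) read afterwards.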
Nrf2 ARE act – qHTS of Nrf2 Activators | AREc32 ARE-luciferase reporter (MCF7-derived line), luminescence, 24 h | Potency, µM (highest dose often 46.1 µM), inactives show at the top dose activation, actives largely listed as activators | actives 0.31% (n = 410,000) | AID 624171, 2012; also: % of control where 0% means no effect; nearly all actives have a fitted effect of over 65% in size
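Cells of the AREc32 ARE-luciferase line are plated in OPTI-MEM containing 5% FBS and left overnight at 37 deg C. Compounds are pinned in, incubation continues 24 hr, and firefly luciferase signal is then measured.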
HepG2 viability – qHTS for Inhibitors of TGF-b: Cytotox Counterscreen; actives 0.76% (n = 410,000); HepG2 CAGA-GFP viability, ATP luminescence, 18 h; Potency, µM (doses to about 46.1 µM), for inactives: at the top dose activity change, negative = cytotoxicity, actives largely listed as cytotoxic
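CellTiter-Glo luminescence gave cytotoxicity after 18 hours at 37 degrees C. The cells were HepG2 CAGA-GFP in 1% FBS DMEM, stimulated with 500 pg/mL TGF-beta after compound addition. %Activity was normalised to no-cell wells (complete cell-killing) and DMSO (no toxicity), and curves were fitted and classified.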
TGFb SMAD3 inh – qHTS for Inhibitors of TGF-b; actives 1.2% (n = 410,000); AID 588855, 2011; Potency, µM (top dose mostly 46.1 µM), for inactives: top-dose activity, negative = inhibition, hits mostly inhibitors; HepG2 CAGA-GFP TGF-b/SMAD3 reporter, GFP fluorescence, 18 h; TGF-beta stimulated, 500 pg/mL final; also: % is scaled to controls: 0 for no effect and ±100 for the full control effect; nearly all actives have a fitted effect of over 65% in size
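TGF-beta reporter screen: HEPG2 CAGA-GFP, 1% FBS, 500 pg/mL TGF-beta final, 18 h; per-cell GFP summed per well; curves fitted and categorized by class.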
An asterisk follows results filed as active; ? = inconclusive; . = not tested or not shown; [ ] = dose if it differs, or a comment. In the library only some 3.6% were active in any assay of this set; here they are far more common. Calls follow the shape of the dose curve; as a rule, active = well fitted curve in the direction sought with a large enough effect; inconclusive = small, poorly fitted or top-dose-only effect, or another doubt; inactive = no such curve, though single readings can be large; an effect the other way counts as inactive or inconclusive. Potency is read from the fitted curve at half-maximal effect.

SMILES	Nrf2 inh	A549 tox	Nrf2 ARE act	HepG2 viability	TGFb SMAD3 inh
O=S(=O)(c1cccc(C(F)(F)F)c1)N1CCC(Oc2ccc(-n3cnnn3)cc2)CC1	18.4µM*	?	0.2%	3.9%	?
CCn1cc(C(=O)N2CCN(c3cc(C)ccc3C)CC2)c(=O)c2cc(S(=O)(=O)N3CCOCC3)ccc21	-10.2%	2.4%	-0.5%	-18.8%	-0.2%
Cc1cccc(/C(N)=N/OC(=O)c2cccs2)c1	?	-10.7%	14.1µM*	0.9%	-8.5%
N#C/C(=N\Nc1ccc(S(=O)(=O)N2CCc3ccccc32)cc1)C(N)=S	?	?	2.9%	-62.1%	11.2µM*
COc1ccc(Nc2nc(-c3cccc([N+](=O)[O-])c3)nc3ccccc23)cc1	?	4.1%	3.9%	-30.9%	-17.8%
O=C(O)CNC(=O)C1COc2ccccc2O1 (stereo unspecified)	.	-4.0%	-0.2%	12.6%	7.5%
COCCn1c(=NC(=O)c2ccc3c(c2)OCCO3)sc2cc(S(N)(=O)=O)ccc21	13µM*	-14.4%	-1.0%	-11.4%	2.1%
CCN(CC)c1cc(C)c2cc(NC(=O)c3ccc(Br)o3)ccc2n1	11.6µM*	?	0.3%	-34.6%	26.7%
COC(=O)C1=C(N)Oc2cc(C)n(CC3CCCO3)c(=O)c2C1c1ccc(Cl)c(Cl)c1 (stereo unspecified)	20.6µM*	-21.5%	-0.1%	-9.3%	-3.0%
COc1cc2c(cc1OC)C(C)N(C(=O)c1cc3c(s1)-c1ccccc1OC3)CC2 (stereo unspecified)	?	-3.2%	-0.3%	-29.1%	11.2µM*
COC(=O)[C@@]1(Cc2ccc(F)cc2)[C@H]2c3cc(C(=O)N4CCCC4)n(CCF)c3C[C@H]2CN1C(=O)c1ccccc1	.	.	4.0%	.	.
CC1=C(C(=O)N(C(C)C)C(C)C)CC(CC(=O)NC2CC2)C(=O)N1CCC1=CCCCC1 (stereo unspecified)	.	.	0.7%	-48.7%	-3.9%
O=C1OCCC1Sc1nnc(-c2ccc(Cl)cc2Cl)o1 (stereo unspecified)	9.2µM*	9.9%	-2.2%	-34.4%	?
C=C(C(=O)c1ccccc1)C(C)C(=C)C(=O)c1ccccc1	?	?	?	7.94µM*	?
O=S(=O)(Cc1cc(Cl)nc(-c2ccccc2)n1)c1ccccc1	?	0.5%[1.84 µM]	4.5%	-18.3%	?
CNC(=O)OCc1nc(SSC(C)(C)C)n(C)c1COC(=O)NC	?	-5.2%	?	-77.2%	11.2µM*
CCOC(=O)c1sc(N2N=C(C)C(N=Nc3cccc(C)c3)C2=O)nc1C (stereo unspecified)	-11.4%	-23.3%	2.8%	-12.2%	0.1%
CCSc1nnc([C@H](Cc2ccccc2)NC(=O)OC(C)(C)C)o1	0.3%	-5.0%	-0.5%	-42.3%	-10.6%
COc1ccc(C(=O)Nc2sc3c(c2C#N)CCN(C(C)=O)C3)cc1	?	-10.9%	-0.6%	-0.9%	-8.7%
O=C(c1ccc2c(=O)n(Cc3ccc4c(c3)OCO4)c(=S)[nH]c2c1)N1CCN(Cc2ccccc2)CC1	?	-9.2%	.	.	.
O=C(Nc1sc2c(c1C(=O)O)CCCC2)c1ccc(Cl)cc1	6.51µM*	?	0.3%	-28.8%	-22.7%
O=C(CSc1ncccn1)Nc1ccc(Cl)c(S(=O)(=O)N2CCOCC2)c1	-11.9%	4.0%	0.2%	4.6%	7.3%
COc1ccc(/C=N/NC(=O)c2ccc(CSc3nc(C)cc(C)n3)cc2)c(OC)c1OC	-4.9%	-2.5%	-0.8%	-21.3%	?
O=C(Nc1ccccn1)c1csc2c1CCCC2	?	10.8%	5.01µM*	-15.3%	-18.6%
CCOc1ccc(N(C)S(=O)(=O)c2cc(-c3cc(C)no3)ccc2C)cc1	18.4µM*	-11.9%	0.4%	-15.6%	-25.9%
COc1ccc(-c2csc3nc(C)nc(N4CCCCC4)c23)cc1OC	-20.0%	-1.4%	15.8µM*	-7.4%	-3.0%

Screens from PubChem BioAssay.
